According to PubChem BioAssay AID651548 (Broad Institute, 2012):
“And” between values parts separate entries of the source, which are not always exact repeats. Identical values can stand only once. About 200 (0.35%) of roughly 57,000 compounds were called active.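 Rule for the calls: active = mean inhibition of replicates at least 50% and every single replicate also reaching 50%; inconclusive = mean inhibition at least 50% but some replicate falls below 50%; inactive = mean inhibition under 50%.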 Shown is part of a subset that was picked to be rich in actives.

Each compound was assayed against Histone-lysine N-methyltransferase EZH2 (Homo sapiens) (UniProt Q15910) (assay: EZH2/PRC2 methyltransferase inhibitors, primary screen, biochemical, DELFIA time-resolved fluorescence, single point (AID 651548;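 note: dimethyl H3K27 on biotinylated H3 21-44 peptide detected by antibody; plate controls were median neutral control wells for no effect and median positive control wells for full effect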)). Conditions: PRC2 H3K27 methylation, DELFIA TRF, 1 h; at 12.5 µM; hits give high values.
Chain of Histone-lysine N-methyltransferase EZH2 (Homo sapiens) (Q15910 whole entry, looked up): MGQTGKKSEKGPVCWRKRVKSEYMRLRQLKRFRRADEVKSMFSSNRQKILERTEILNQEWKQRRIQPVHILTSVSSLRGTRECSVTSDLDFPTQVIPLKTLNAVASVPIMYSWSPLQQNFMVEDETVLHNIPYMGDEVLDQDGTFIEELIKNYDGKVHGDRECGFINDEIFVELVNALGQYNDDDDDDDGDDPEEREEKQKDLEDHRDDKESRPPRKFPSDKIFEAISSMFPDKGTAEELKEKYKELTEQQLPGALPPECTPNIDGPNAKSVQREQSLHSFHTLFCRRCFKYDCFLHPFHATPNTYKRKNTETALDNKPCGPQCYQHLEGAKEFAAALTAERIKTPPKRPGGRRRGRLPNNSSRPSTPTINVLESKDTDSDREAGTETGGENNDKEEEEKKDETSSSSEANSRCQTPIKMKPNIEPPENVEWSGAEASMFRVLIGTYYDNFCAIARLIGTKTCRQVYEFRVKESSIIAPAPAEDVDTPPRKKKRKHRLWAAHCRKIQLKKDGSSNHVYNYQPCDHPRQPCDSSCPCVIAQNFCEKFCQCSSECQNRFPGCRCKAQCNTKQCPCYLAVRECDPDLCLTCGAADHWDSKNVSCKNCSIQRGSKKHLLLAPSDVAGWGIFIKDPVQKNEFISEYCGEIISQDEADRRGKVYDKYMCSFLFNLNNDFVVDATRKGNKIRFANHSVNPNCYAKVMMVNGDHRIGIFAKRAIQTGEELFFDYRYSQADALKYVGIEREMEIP

Compound	inhibition
COCC#Cc1ccc2c(c1)O[C@H](CN(C)C(=O)CN(C)C)[C@@H](C)CN([C@H](C)CO)S2(=O)=O	-3.07% (inactive)
CCCNC(=O)Nc1ccc2c(c1)C(=O)N(C)C[C@H](OC)[C@H](C)CN(Cc1ccncc1)[C@H](C)CO2	-16.3% (inactive)
CO[C@H]1CN(C)C(=O)c2cc(NS(=O)(=O)CC(F)(F)F)ccc2OC[C@H](C)N(C(=O)c2ccc3c(c2)OCO3)C[C@H]1C	13% (inactive)
COC(=O)[C@H](Cc1ccc(N=[N+]=[N-])cc1)N1CC2=C[C@@H](C3CC3)n3c(=O)n(C)c(=O)n3[C@H]2[C@@H]1[C@@H](O)Cc1ccccc1	1.09% (inactive)
COc1ccc(NC(=O)N[C@H]2CC[C@@H](CCNS(=O)(=O)c3cccc(Cl)c3)O[C@H]2CO)cc1	-37.3% (inactive)
O=S(=O)(N[C@@H]1CC[C@@H](CCn2cc(-c3ccccn3)nn2)O[C@@H]1CO)c1cccc(Cl)c1	1.97% (inactive)
CO[C@H]1CN(C)C(=O)c2ccc(NS(=O)(=O)c3cn(C)cn3)cc2OC[C@@H](C)N(C)C[C@@H]1C	-2.12% (inactive)
O=C(Nc1ccccc1)N[C@@H]1CC[C@H](CCn2cc(C3(O)CCCC3)nn2)O[C@@H]1CO	-9.38% (inactive)
O=C(C[C@@H]1C=C[C@@H](NC(=O)C2CC2)[C@H](CO)O1)NCCCN1CCOCC1	-1.42% (inactive)
COc1ccc(C(=O)Nc2ccc3c(c2)OC[C@H](C)N(C(C)=O)C[C@@H](C)[C@@H](OC)CN(C)C3=O)cc1	-11.8% (inactive)
COCC(=O)N(C)C[C@@H]1Oc2ncc(-c3ccccc3OC)cc2C(=O)N([C@@H](C)CO)C[C@@H]1C	16.6% (inactive)
COc1cccc(NC(=O)Nc2ccc3c(c2)OC[C@@H](C)NC[C@@H](C)[C@H](OC)CN(C)C3=O)c1	-3.01% (inactive)
CC1=CCC(C(C)(C)O[C@@H]2O[C@H](COC(=O)c3cc(O)c(O)c(O)c3)[C@@H](O)[C@H](O)[C@H]2O)CC1 (some centres undefined)	91.8% (active)
CCCNC(=O)Nc1ccc2c(c1)OC[C@H](C)N(Cc1ccccc1)C[C@H](C)[C@H](OC)CN(C)C2=O	-21.6% (inactive)
Cc1ccccc1S(=O)(=O)NCC[C@@H]1CC[C@H](NC(=O)C2CC2)[C@@H](CO)O1	-14.1% (inactive)
CNC[C@@H]1Oc2cc(C#CC3(O)CCCC3)ccc2S(=O)(=O)N([C@@H](C)CO)C[C@H]1C	-0.413% (inactive)
C/C=C/c1ccc2c(c1)O[C@H](CN(C)C(=O)C1CCCCC1)[C@@H](C)CN([C@@H](C)CO)S2(=O)=O	13.7% (inactive)
C[C@@H]1CN([C@@H](C)CO)C(=O)Cc2cc(NC(=O)C3CCCCC3)ccc2O[C@H]1CN(C)C(=O)Nc1ccccc1	1.25% (inactive)
CO[C@@H]1CN(C)C(=O)c2ccc(NC(=O)Nc3c(C)noc3C)cc2OC[C@@H](C)N(C(=O)Nc2cccc(Cl)c2)C[C@H]1C	-3.56% (inactive)
COc1ccc(CNC(=O)C[C@H]2CC[C@H](NC(=O)Nc3ccc4c(c3)OCO4)[C@H](CO)O2)cc1	13.2% (inactive)
CO[C@H]1CN(C)C(=O)c2cc(NC(=O)Nc3ccccc3F)ccc2OC[C@@H](C)N(CCC(F)(F)F)C[C@@H]1C	-15.8% (inactive)
O=C(C[C@@H]1C[C@H]2c3cc(NC(=O)CC4CC4)ccc3O[C@H]2[C@@H](CO)O1)NCc1ccc2c(c1)OCO2	-6.28% (inactive)

Compound	inhibition
CO[C@@H]1CN(C)C(=O)c2cc(NC(=O)Nc3ccc4c(c3)OCO4)ccc2OC[C@@H](C)NC[C@@H]1C	3.91% (inactive)
CO[C@H]1CN(C)C(=O)c2cc(NC(=O)NC(C)C)ccc2OC[C@@H](C)NC[C@@H]1C	4.41% (inactive)
C[C@@H]1CN([C@H](C)CO)S(=O)(=O)c2ccc(-c3ccccc3)cc2O[C@@H]1CN(C)C(=O)C1CC1	7.84% (inactive)
CO[C@@H]1CN(C)C(=O)c2ccc(NC(=O)Nc3c(C)noc3C)cc2OC[C@@H](C)NC[C@H]1C	0.549% (inactive)
CCCN(C)C[C@H]1OCCCC[C@H](C)Oc2ccc(NS(=O)(=O)c3ccc(C)cc3)cc2C(=O)N([C@@H](C)CO)C[C@H]1C	-43.7% (inactive)
O=C(CCCCCCC(=O)Nc1ccccc1O)N/N=C/c1ccc(Oc2ccccc2)cc1	60.3% (active)
O=C(Nc1ccccc1F)N[C@@H]1CC[C@H](CCNC(=O)C2CC2)O[C@@H]1CO	-5.22% (inactive)
CO[C@@H]1CN(C)C(=O)c2cc(NC(=O)C3CC3)ccc2OC[C@H](C)N(C(=O)c2ccccc2F)C[C@H]1C	3.97% (inactive)
OC[C@H]1O[C@@H](OCc2ccccc2)[C@H](O[C@@H]2OC[C@](O)(CO)[C@H]2O)[C@@H](O)[C@@H]1O	10.5% (inactive)
CCCN(C)C[C@H]1OCCCC[C@@H](C)Oc2ccc(NC(=O)Nc3ccc(F)cc3)cc2C(=O)N([C@@H](C)CO)C[C@H]1C	18.6% (inactive)
COc1ccccc1C(=O)Nc1ccc2c(c1)C(=O)N(C)C[C@@H](OC)[C@@H](C)CN(C)[C@H](C)CO2	1.85% (inactive)
CCC(=O)N1C[C@@H](C)[C@H](OC)CN(C)C(=O)c2ccc(NC(=O)COC)cc2OC[C@@H]1C	2.05% (inactive)
CCCNC(=O)N1C[C@@H](C)[C@@H](OC)CN(C)C(=O)c2ccc(NC(=O)CCC)cc2OC[C@H]1C	-3.61% (inactive)
O=C(Nc1ccccc1)Nc1ccc2c(c1)[C@@H]1C[C@@H](CC(=O)N3CCCCC3)O[C@H](CO)[C@@H]1O2	-1.6% (inactive)
O=C(C[C@@H]1C[C@@H]2c3cc(NC(=O)Nc4ccc(F)cc4)ccc3O[C@@H]2[C@H](CO)O1)NCC(F)(F)F	-13.1% (inactive)
CO[C@@H](CN(C)S(=O)(=O)c1ccc(C)cc1)[C@@H](C)CN([C@@H](C)CO)S(=O)(=O)c1cccc(Cl)c1	9.64% (inactive)
COc1cccc(C(=O)Nc2ccc3c(c2)OC[C@H](C)N(C(C)=O)C[C@@H](C)[C@@H](OC)CN(C)C3=O)c1	6.08% (inactive)
C[C@@H](NC(=O)C[C@H]1C[C@@H]2c3cc(NC(=O)c4ccc5c(c4)OCO5)ccc3O[C@@H]2[C@@H](CO)O1)c1ccccc1	-6.67% (inactive)
CCCNC(=O)Nc1ccc2c(c1)C(=O)N(C)C[C@@H](OC)[C@H](C)CN(C(=O)C1CCCCC1)[C@H](C)CO2	4.24% (inactive)
CCCCCc1ccc(/C=C/C(=O)Nc2ccccc2C(=O)O)cc1	61.8% (active)
C[C@@H](NC(=O)C[C@@H]1C[C@@H]2c3cc(NC(=O)c4cccnc4)ccc3O[C@@H]2[C@H](CO)O1)c1ccccc1	4.89% (inactive)
CO[C@H]1CN(C)C(=O)c2ccc(NC(C)=O)cc2OC[C@@H](C)NC[C@H]1C	-8.55% (inactive)

Compound	inhibition
CCOC(=O)C1CCCN(C(=O)c2c[nH]n3c(=O)c(Cc4ccc(Cl)cc4)c(C)nc23)C1 (centres undefined)	11.7% (inactive)
O=C(N[C@H]1CC[C@@H](CCNS(=O)(=O)c2cccc(Cl)c2)O[C@@H]1CO)c1ccncc1	4.59% (inactive)
CO[C@@H]1CN(C)C(=O)c2cc(NC(=O)c3ccc(F)cc3)ccc2OC[C@H](C)NC[C@@H]1C	8.13% (inactive)
CO[C@H]1CN(C)C(=O)c2ccc(NC(=O)C3CCCC3)cc2OC[C@@H](C)NC[C@@H]1C	7.43% (inactive)
CN(C)CCCSc1ccccc1NC(=O)/C=C/c1ccccc1	7.12% (inactive) and -8.56% (inactive)
CO[C@@H]1CN(C)C(=O)c2ccc(NC(=O)c3ccccn3)cc2OC[C@@H](C)N(C(=O)C2CCCCC2)C[C@H]1C	-0.858% (inactive)
C[C@@H]1CN([C@H](C)CO)S(=O)(=O)c2ccc(C#Cc3ccccc3F)cc2O[C@@H]1CN(C)C(=O)c1ccc2c(c1)OCO2	-7.72% (inactive)
CC(C)NC(=O)N(C)C[C@@H]1Oc2cc(C#C[C@H](C)O)ccc2S(=O)(=O)N([C@@H](C)CO)C[C@H]1C	8.88% (inactive)
O=C(C[C@@H]1C=C[C@H](NC(=O)C2CCOCC2)[C@H](CO)O1)NCc1ccncc1	7.09% (inactive)
C/C=C/c1ccc2c(c1)O[C@@H](CN(C)C(=O)NC1CCCC1)[C@@H](C)CN([C@H](C)CO)S2(=O)=O	10.7% (inactive)
COCC(=O)N(C)C[C@@H]1Oc2cc(C#CCC(C)C)ccc2S(=O)(=O)N([C@@H](C)CO)C[C@@H]1C	7.89% (inactive)
O=C(C[C@@H]1C[C@@H]2c3cc(NC(=O)c4ccc5c(c4)OCO5)ccc3O[C@@H]2[C@H](CO)O1)NCC1CC1	6.48% (inactive)
O=C(NCC[C@H]1CC[C@@H](NC(=O)c2ccncc2)[C@@H](CO)O1)Nc1ccc(Cl)cc1	1.17% (inactive)
CO[C@@H]1CN(C)C(=O)c2cc(NC(=O)c3cnccn3)ccc2OC[C@@H](C)N(CC2CC2)C[C@H]1C	-3.51% (inactive)
O=C(N[C@H]1CC[C@H](CCNS(=O)(=O)c2ccc(F)cc2)O[C@H]1CO)C1CCCC1	-3.3% (inactive)
CC(C)C#Cc1ccc2c(c1)O[C@H](CN(C)CC1CCOCC1)[C@@H](C)CN([C@H](C)CO)S2(=O)=O	0.383% (inactive)
C[C@@H]1CN([C@H](C)CO)S(=O)(=O)c2ccc(-c3ccccc3)cc2O[C@H]1CN(C)C(=O)C1CCC1	-4.42% (inactive)
C[C@@H]1CN([C@@H](C)CO)C(=O)c2cc(C3=CCCC3)cnc2O[C@H]1CN(C)C(=O)c1ccccn1	-1.13% (inactive)
CCCNC(=O)N(C)C[C@H]1Oc2cc(-c3ccncc3)ccc2S(=O)(=O)N([C@H](C)CO)C[C@@H]1C	2.1% (inactive)
COc1cccc(S(=O)(=O)N[C@H]2C=C[C@@H](CC(=O)NCc3ccc(F)cc3)O[C@@H]2CO)c1	13.3% (inactive)
